Source: PubChem BioAssay (Tox21)
Results filed as inconclusive are left out. Calls of active or inactive are those of the source. Calls come from the whole dose curve; as a rule, active = well fitted activation curve with a large enough effect in the repeat runs; inconclusive = weak or mixed curves; inactive = no such curve, though single readings can be large or run the other way.

These compounds were tested against Nuclear receptor subfamily 1 group I member 3 (Homo sapiens) (UniProt Q14994) (assay: qHTS assay to identify small molecule agonists of the constitutive androstane receptor (CAR) signaling pathway (AID 1224839; note: nearly all actives have a fitted effect of over 15% in size;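 for activation: HepG2 cells stably carrying human CAR and a CYP2B6 luciferase reporter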)). Conditions: HepG2 hCAR CYP2B6-luciferase, agonist mode, 24 h; series mostly up to 92.4 µM; activation: at the top concentration.
From the text: National Center for Advancing Translational Sciences [NCATS] NIH Chemical Genomics Center [NCGC] U.S. Environmental Protection Agency [EPA] National Institutes of Environmental Health Sciences [NIEHS] National Toxicology Program [NTP] Assay overview: The constitutive androstane receptor (CAR) is a nuclear receptor which regulates multiple drug metabolizing enzymes (DMEs) and transporters. Activating CAR will generally increase the transcription and subsequent translation of CYP2B6 and CYP3A4. These two DMEs represent about 50% of the drug metabolizing potential in the body. […] Recently, there have also been studies performed indicating CARs role in energy metabolism and cancer therapy. Therefore, inducing CARs activity could have a potential effect on diabetes and cancer. Identifying environmental toxins and compounds which modulate CAR, through the use of the Tox21 10K compound collection, will be an important step in determining the toxicity and potential therapeutic effects these factors will have on the human body.
Assay Protocol Summary: A double-stable (hCAR and CYP2B6-2.2kb) transfected cell line, derived from human hepatoma (HepG2) cells, was utilized for the duration of the quantitative high-throughput screens. The HepG2-CYP2B6-hCAR cells suspended in DMEM culture medium supplemented with 10% FBS, 5 ug/mL blasticidin, 0.5 mg/mL geneticin, 100 U/mL penicillin and 100 ug/mL streptomycin were dispensed at 2500 cells/4 uL/well in 1536-well white solid bottom plates using a Multidrop Combi. After the assay plates were incubated at 37 C/5% CO2 for 4 hrs, 23 nL of compounds at 15 concentrations (from 5-48 columns) or positive control (from 1 to 4 columns) were transferred to the assay plates using a Pintool station. One uL of PK11195, was added using a Flying Reagent Dispenser to generate a final concentration of 0.75 uM PK11195 inside each well. After a 24 hr incubation period at 37 C/5% CO2, four uL of ONE-Glo reagent was added into the assay plates using a Flying Reagent Dispenser. After a 30 min incubation period at room temperature, the luminescence intensity in the assay plates was measured using a ViewLux plate reader.
% is set by controls: 0 for no effect and ±100 for the full control effect; potency is the fitted concentration of half-maximal effect.

Chain of Nuclear receptor subfamily 1 group I member 3 (Homo sapiens) (Q14994 whole entry, looked up): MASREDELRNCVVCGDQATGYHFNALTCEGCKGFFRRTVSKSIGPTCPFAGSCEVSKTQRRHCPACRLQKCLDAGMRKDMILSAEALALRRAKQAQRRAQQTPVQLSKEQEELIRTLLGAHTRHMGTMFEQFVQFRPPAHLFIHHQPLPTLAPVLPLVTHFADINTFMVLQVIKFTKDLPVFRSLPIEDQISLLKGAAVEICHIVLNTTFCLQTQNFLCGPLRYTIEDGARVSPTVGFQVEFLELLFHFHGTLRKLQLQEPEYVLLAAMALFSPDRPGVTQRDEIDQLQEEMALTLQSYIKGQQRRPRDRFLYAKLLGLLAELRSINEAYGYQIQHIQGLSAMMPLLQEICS

Row | Structure (SMILES) | activation | Potency
1 | C=CC(=C)CCC=C(C)C | -2.58% (inactive) | 
2 | CCN(CC)CCNc1ccc(CO)c2sc3ccccc3c(=O)c12 | -17.7% [at 42.5 µM] (inactive) | 
3 | CCN(CC)CCCN(c1ccccc1)C1Cc2ccccc2C1 | -7.77% [at 42.5 µM] (inactive) | 
4 | C/C=C/C=N/NC(=O)c1ccncc1 | 3.1% [at 42.5 µM] (inactive) | 
5 | CC(O)C#CC(C)O (stereo not given) | -16.1% (inactive) | 
6 | CC(=O)Oc1ccc(C2(c3ccc(OC(C)=O)cc3)C(=O)Nc3ccccc32)cc1 | -8.48% [at 42.5 µM] (inactive) | 
7 | CC=O | -12.9% (inactive) | 
8 | CCCCOCC | -1.44% (inactive) | 
9 | CCCCCCOc1ccc(O)cc1 |  | 27.3 µM (active)
10 | COc1ccc2sc(C(=O)Nc3nnn[nH]3)c(OC(C)C)c2c1 | -11.5% (inactive) | 
11 | Cc1ccc(N)cc1O |  | 27.3 µM (active)
12 | C/C=C/CO | -0.741% (inactive) | 
13 | CCCCCCCCCC(=O)N(C)C |  | 55.3 µM (active)
14 | COCC(=O)O[C@]1(CCN(C)CCCc2nc3ccccc3[nH]2)CCc2cc(F)ccc2[C@@H]1C(C)C | -21.8% [at 42.5 µM] (inactive) | 
15 | CCOC(=O)[C@@](C)(N)Cc1ccc(O)c(O)c1 | -1.1% [at 42.5 µM] (inactive) | 
16 | CCCSS/C(CCO)=C(\C)N(C=O)Cc1cnc(C)nc1N | -7.88% [at 42.5 µM] (inactive) | 
17 | CN(C)CCN1CCOCC1 | -1.58% (inactive) | 
18 | CCCC(=O)OCC(COC(=O)CCC)OC(=O)CCC | -2.29% (inactive) | 
19 | CCCOc1sc(C(=O)N2CCC(c3cc(CN)ccc3F)CC2)c(C)c1Br | -28.4% (inactive) | 
20 | NC(=O)c1ccccc1N | 2.38% (inactive) | 

Row | Structure (SMILES) | activation | Potency
21 | CC(C)(C)C1=CC(=O)C=C(C(C)(C)C)C1=O | 11.5% (inactive) | 
22 | CN1CN(C)CN(C)C1 | -1.48% (inactive) | 
23 | Brc1ccccc1-c1ccccc1 | 4.88% (inactive) | 
24 | C[C@]12CC[C@H]3C(=CCc4cc(O)ccc43)[C@@H]1CCC2=O |  | 27.3 µM (active)
25 | c1cc(OCC2CO2)cc(OCC2CO2)c1 (stereo not given) | -2.26% (inactive) | 
26 | C=CC(=O)OCCC#N | 2.05% (inactive) | 
27 | CCN1CCN(c2cc(-c3ccc(F)cc3)c3c(n2)CCCCCC3)CC1 | -1.24% [at 19 µM] (inactive) | 
28 | Cc1cc(Nc2ccc(O)cc2)ccc1N | 6.97% (inactive) | 
29 | CCc1cccc(CC)c1N(COC)C(=O)CS(=O)(=O)O | -0.677% (inactive) | 
30 | CCCCCCS | -3.2% (inactive) | 
31 | C/C=C/C(=O)Oc1c(CCCCCC(C)C)cc([N+](=O)[O-])cc1[N+](=O)[O-] | 0.248% (inactive) | 
32 | CO[Si](CCCNCCNCCN)(OC)OC | -0.576% (inactive) | 
33 | C[Si](C)O[Si](C)C | -0.885% (inactive) | 
34 | CCCCCCCCCCOCC(O)CN (stereo not given) | -18% [at 42.5 µM] (inactive) | 
35 | Cc1ccc(CCn2c3c(c4cc(Cl)ccc42)CN(C)CC3)cn1 | -3.76% [at 42.5 µM] (inactive) | 
36 | CO[Si](CCC1CCC2OC2C1)(OC)OC (stereo not given) | -0.116% (inactive) | 
37 | CSc1ccc2c(c1)N(CCC1CCCCN1C)c1ccccc1S2 (stereo not given) |  | inactive
38 | C=CC(=O)OCC(O)COc1ccccc1 (stereo not given) | -2.99% (inactive) | 
39 | CCCCOc1ccc(C(=O)CCN2CCCCC2)cc1 | 5.01% [at 42.5 µM] (inactive) | 
40 | OCCCS | 4.6% (inactive) | 
